Experimental data from the supplement of paper PMC11732987, “Enantioselective OTUD7B fragment discovery through chemoproteomics screening and high-throughput optimisation” (Communications Chemistry, 2025).

Tests used:
Experiment in all cases: log2 ratio of Biotin-Ahx-Ub-VS probe labelling (fragment/DMSO); higher = less target engagement (more negative = stronger competition), active = hit call of the paper (q ≤ 0.05, log2 ratio ≤ -1)
Conditions in all cases: compound concentration: 200 uM; treatment time: 3 h
USP34 = USP34 (UniProt Q70CQ2)
Summary of the method: (§1)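 HEK293T lysate in Tris/CHAPS/IGEPAL buffer with protease inhibitors (495 µg per sample) was given fragment at 200 µM or vehicle for 3 h, in triplicate. It then received Biotin-Ahx-Ub-VS at 0.5 µM final for 1 h. Labelled DUBs were NeutrAvidin-enriched, digested with LysC and trypsin, and run by diaPASEF LC-MS/MS. Values are average log2 fragment/vehicle ratios by unpaired t-test on global-median-normalised Spectronaut quantities of proteins with ≥2 unique peptides.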

USP36 = target: T1, USP36 (UniProt Q9P275)
T1 sequence (whole entry): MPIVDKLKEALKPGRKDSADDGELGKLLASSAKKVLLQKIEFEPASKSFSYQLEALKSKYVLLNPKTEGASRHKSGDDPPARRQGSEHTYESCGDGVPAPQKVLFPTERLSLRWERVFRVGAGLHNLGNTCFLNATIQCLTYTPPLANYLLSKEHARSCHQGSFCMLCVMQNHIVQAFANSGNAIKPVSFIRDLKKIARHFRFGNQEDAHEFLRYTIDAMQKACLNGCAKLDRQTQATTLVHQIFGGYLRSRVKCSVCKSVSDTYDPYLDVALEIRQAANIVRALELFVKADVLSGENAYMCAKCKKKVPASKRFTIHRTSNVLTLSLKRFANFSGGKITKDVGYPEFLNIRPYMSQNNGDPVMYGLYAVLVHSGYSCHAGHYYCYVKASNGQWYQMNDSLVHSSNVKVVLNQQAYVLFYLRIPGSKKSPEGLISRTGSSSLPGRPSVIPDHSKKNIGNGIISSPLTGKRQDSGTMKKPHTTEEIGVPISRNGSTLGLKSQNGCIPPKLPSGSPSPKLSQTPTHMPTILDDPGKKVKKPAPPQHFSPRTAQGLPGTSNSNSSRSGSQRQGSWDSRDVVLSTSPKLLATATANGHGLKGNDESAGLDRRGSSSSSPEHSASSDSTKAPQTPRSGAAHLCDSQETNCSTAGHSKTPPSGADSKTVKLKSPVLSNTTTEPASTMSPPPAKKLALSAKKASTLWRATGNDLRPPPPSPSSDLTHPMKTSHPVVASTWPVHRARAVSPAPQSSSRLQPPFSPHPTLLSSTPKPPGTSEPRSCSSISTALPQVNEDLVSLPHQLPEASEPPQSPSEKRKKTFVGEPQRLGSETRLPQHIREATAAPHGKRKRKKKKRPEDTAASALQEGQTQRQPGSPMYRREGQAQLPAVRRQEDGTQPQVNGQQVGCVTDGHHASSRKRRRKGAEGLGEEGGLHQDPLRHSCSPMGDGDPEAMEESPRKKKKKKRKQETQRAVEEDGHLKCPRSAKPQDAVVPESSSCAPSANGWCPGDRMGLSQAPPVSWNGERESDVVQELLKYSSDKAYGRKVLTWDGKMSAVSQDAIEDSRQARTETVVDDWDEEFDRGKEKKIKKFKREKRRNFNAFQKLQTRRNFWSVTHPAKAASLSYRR
Summary of the method: as §1

USP38 = target: T2, USP38 (UniProt Q8NB14)
T2 sequence (whole entry): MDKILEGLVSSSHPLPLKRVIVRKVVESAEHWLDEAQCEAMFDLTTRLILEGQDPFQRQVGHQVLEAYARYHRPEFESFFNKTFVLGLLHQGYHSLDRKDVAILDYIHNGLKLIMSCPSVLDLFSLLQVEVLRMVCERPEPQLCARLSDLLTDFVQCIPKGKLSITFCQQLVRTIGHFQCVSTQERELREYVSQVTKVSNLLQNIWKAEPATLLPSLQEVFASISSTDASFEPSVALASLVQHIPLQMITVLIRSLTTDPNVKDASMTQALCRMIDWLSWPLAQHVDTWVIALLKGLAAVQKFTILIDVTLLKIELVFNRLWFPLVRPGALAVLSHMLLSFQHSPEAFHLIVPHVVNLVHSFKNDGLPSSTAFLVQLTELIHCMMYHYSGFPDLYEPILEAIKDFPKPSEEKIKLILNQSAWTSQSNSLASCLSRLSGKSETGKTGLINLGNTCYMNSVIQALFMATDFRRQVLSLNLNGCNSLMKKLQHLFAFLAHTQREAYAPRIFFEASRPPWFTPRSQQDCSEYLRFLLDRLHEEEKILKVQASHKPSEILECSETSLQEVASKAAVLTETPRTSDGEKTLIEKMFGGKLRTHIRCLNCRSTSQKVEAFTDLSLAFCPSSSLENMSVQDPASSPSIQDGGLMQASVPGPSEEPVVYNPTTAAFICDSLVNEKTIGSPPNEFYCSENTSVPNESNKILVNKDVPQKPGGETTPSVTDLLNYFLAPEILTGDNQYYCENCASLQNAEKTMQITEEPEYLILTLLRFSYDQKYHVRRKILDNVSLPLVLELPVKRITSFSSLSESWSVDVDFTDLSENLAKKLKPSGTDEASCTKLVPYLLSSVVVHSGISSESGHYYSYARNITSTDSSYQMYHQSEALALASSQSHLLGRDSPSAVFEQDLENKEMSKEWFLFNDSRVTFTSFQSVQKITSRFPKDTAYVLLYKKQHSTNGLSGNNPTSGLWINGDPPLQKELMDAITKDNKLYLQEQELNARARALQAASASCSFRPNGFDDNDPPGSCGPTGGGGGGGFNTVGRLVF
Summary of the method: as §1

USP39 = target: T3, USP39 (UniProt Q53GS9)
T3 sequence (whole entry): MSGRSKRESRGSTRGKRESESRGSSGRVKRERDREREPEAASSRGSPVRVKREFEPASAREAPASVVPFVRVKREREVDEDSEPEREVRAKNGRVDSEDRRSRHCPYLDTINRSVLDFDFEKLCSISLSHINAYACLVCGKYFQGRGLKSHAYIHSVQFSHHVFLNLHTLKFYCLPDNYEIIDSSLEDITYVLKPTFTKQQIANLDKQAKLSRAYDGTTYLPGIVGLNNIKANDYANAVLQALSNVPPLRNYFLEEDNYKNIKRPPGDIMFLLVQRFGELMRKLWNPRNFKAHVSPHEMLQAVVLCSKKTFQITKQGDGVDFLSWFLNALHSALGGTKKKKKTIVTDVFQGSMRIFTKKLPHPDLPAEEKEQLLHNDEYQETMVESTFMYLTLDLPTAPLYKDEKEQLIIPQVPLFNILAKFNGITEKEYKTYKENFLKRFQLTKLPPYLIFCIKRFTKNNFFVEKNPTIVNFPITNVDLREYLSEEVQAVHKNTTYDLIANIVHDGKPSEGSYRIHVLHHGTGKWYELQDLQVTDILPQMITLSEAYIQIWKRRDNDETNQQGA
Summary of the method: as §1

USP4 = target: T4, USP4 (UniProt Q13107)
T4 sequence (whole entry): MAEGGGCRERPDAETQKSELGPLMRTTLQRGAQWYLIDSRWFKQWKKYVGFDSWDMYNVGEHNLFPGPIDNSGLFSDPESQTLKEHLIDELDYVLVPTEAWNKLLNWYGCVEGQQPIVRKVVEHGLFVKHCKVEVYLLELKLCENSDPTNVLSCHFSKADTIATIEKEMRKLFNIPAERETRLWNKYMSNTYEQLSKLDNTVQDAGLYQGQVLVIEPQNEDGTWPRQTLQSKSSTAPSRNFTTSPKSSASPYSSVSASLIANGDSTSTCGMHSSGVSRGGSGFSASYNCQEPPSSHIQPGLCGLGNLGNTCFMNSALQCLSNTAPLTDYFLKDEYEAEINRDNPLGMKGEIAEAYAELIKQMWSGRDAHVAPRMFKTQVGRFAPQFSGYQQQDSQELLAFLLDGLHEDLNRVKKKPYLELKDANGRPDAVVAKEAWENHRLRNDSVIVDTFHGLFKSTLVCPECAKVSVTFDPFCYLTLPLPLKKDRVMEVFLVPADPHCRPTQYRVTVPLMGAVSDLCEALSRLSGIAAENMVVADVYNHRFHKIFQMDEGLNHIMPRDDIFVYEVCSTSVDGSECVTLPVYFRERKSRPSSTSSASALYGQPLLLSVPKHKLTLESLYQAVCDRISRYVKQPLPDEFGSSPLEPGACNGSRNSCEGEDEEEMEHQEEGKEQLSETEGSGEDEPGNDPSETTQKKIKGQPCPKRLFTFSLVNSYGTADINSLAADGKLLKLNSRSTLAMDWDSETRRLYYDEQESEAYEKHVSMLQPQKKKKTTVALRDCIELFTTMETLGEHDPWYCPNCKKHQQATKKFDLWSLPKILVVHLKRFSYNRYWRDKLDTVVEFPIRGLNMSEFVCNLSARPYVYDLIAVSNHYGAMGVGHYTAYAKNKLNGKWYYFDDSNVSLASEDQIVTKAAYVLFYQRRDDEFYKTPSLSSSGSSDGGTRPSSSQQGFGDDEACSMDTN
Summary of the method: as §1

Measured: log2 ratio of Biotin-Ahx-Ub-VS probe labelling

Chain of USP34 (Q70CQ2 whole entry, the tested form may be a part): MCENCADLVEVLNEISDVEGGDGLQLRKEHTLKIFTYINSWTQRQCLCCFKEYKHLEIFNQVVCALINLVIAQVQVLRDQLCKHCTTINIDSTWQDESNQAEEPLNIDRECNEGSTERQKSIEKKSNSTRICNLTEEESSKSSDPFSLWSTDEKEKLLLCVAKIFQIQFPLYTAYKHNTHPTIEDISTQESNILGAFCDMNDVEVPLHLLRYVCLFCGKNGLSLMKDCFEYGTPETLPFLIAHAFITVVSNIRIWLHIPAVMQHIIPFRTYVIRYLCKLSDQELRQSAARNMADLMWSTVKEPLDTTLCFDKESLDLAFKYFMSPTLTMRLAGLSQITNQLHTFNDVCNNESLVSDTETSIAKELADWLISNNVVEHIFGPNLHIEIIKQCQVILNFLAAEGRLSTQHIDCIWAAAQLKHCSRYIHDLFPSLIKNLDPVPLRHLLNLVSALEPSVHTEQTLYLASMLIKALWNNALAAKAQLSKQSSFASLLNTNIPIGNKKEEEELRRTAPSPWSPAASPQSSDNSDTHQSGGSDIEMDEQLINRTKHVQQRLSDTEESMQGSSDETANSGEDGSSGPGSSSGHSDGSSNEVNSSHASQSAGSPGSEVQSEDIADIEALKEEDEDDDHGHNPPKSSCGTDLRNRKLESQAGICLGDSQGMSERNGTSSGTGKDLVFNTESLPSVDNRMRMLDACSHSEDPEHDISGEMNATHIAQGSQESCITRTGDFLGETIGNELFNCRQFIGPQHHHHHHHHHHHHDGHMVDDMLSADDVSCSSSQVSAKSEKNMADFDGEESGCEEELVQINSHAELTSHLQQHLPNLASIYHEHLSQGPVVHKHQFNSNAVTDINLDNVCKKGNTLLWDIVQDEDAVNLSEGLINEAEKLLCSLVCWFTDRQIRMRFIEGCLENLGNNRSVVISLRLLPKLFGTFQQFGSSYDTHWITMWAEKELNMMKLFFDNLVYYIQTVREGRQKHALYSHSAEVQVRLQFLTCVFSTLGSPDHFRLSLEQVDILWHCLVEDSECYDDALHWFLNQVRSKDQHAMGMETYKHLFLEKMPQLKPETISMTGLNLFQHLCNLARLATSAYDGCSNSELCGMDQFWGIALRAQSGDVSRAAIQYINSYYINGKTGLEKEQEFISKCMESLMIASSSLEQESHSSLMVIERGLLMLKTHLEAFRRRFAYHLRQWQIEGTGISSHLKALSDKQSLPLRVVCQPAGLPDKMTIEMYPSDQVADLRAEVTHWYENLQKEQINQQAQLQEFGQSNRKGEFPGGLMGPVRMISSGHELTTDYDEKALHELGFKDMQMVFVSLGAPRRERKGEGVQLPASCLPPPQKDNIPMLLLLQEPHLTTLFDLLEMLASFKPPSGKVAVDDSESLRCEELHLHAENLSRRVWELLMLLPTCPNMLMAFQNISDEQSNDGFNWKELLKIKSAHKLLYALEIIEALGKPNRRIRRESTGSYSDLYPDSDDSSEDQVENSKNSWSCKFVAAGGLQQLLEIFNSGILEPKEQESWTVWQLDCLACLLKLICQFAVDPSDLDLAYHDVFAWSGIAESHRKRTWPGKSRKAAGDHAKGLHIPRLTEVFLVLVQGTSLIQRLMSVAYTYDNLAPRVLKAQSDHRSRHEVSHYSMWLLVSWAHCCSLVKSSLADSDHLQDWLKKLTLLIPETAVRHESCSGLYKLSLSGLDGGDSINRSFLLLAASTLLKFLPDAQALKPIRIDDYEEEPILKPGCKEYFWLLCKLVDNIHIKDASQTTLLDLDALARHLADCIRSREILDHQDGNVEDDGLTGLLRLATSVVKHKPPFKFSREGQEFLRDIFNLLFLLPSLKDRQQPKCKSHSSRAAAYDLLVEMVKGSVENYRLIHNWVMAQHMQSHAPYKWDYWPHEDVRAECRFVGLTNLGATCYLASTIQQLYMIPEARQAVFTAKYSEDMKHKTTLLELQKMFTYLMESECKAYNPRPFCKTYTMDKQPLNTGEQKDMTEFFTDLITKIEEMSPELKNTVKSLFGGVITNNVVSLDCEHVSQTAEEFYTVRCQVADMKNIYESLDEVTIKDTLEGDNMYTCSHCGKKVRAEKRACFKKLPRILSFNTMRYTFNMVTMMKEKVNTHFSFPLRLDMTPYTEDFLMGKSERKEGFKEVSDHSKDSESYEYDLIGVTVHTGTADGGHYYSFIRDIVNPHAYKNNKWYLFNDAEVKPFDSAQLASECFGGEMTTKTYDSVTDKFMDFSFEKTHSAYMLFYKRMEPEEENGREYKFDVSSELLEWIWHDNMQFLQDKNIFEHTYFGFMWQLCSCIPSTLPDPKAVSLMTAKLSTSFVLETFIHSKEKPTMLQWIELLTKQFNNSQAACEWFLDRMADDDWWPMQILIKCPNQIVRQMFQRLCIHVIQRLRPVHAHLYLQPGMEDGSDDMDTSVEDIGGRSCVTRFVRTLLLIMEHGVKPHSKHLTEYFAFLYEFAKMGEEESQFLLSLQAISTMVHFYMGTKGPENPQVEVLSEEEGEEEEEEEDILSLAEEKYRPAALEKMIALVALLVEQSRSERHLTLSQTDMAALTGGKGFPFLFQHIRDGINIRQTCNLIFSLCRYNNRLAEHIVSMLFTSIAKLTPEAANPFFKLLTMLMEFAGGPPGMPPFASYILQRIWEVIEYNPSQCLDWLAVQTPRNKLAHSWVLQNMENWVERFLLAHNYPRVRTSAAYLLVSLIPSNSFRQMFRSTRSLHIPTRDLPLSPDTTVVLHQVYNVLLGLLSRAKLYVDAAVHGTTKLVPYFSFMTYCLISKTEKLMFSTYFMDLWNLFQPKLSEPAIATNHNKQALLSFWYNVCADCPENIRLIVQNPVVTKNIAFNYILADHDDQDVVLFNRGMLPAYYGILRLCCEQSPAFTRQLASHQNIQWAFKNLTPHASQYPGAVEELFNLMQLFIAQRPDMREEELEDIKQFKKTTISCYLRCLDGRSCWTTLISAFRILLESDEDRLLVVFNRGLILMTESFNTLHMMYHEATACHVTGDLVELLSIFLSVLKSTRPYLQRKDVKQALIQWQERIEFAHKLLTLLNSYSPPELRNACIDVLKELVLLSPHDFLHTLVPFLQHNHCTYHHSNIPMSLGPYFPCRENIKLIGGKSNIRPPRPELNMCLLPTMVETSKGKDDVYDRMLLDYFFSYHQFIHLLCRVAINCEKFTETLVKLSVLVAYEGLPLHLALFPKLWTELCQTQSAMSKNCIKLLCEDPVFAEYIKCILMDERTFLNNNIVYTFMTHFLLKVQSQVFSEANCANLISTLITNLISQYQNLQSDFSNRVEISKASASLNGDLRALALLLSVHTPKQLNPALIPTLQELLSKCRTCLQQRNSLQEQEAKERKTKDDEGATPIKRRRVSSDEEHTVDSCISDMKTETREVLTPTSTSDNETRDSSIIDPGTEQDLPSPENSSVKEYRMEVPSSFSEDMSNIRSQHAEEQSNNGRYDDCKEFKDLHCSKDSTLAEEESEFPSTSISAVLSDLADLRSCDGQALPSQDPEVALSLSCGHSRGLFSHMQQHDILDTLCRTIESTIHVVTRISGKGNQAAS

CC(NC(=O)CCl)c1cnn(C2CC2)c1 (stereo not given)
inactive: USP34 -0.133 | USP36 -0.123 | USP38 -0.144 | USP39 -0.0478 | USP4 -0.409
